# Assay outcomes: PubChem, National Center for Advancing Translational Sciences (NCATS)
# An excerpt weighted towards active compounds, which were near 0.54% of everything screened.
# TRPML1 inh: blocks the human TRPML1 channel. 390,000 compounds, 0.02% hits. TRPML1-inducible cells, Ca2+ dye fluorescence, FDSS; stronger effect = lower value; inhibition of EC80 agonist-evoked calcium signal. activity change, negative = inhibition, % (test concentration not listed); in the data active = activity change below about -50%; inconclusive = between about -30% and that limit;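 note: stimulus is agonist 54-4 at its EC80 concentration; % is set by controls: 0 for no effect and ±100 for the full control effect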
#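 Tet-induced TRPML1-DL cells loaded with Ca8 no-wash calcium dye were read kinetically on FDSS. Compound addition was followed by EC80 agonist 54-4 (4 uM final); inhibition was read over 110 s.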
# Vif-A3F inh: blocks the Vif interaction with APOBEC3F. HeLa A3F-eYFP + Vif (tagged APOBEC3F with the HIV-1 protein that degrades it), YFP fluorescence increase. 390,000 compounds, 0.2% hits. AID 602313. Potency, µM (doses to about 46.1 µM), for the others: at the highest dose activity, negative = active; note: potency is the fitted concentration of half-maximal effect; % of control where 0% means no effect; nearly all actives have a fitted effect of over 65% in size
#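 Fluorescence increase (Ex 488/Em 500-530) after overnight compound treatment at 37 deg C flags inhibition of Vif-driven A3F-eYFP loss in stable HeLa A3F-eYFP/Vif cells seeded overnight beforehand.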
# TRPML1 ag: human mucolipin-1 channel agonism. TRPML1-expressing cells, Ca2+ dye fluorescence, FDSS. activation, % (concentration not given with the values). 410,000 compounds, 0.12% hits. AID 624414; in the data active = activation above about 50%; inconclusive = mostly about 30% to 49%; note: 0% is about no effect
#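 Calcium fluorescence on an FDSS kinetic reader gave the read-out. Tet-induced TRPML1-DL cells were plated overnight, dye-loaded (Ca8 with quencher, 45-90 min, room temperature, dark), then read 110 s after compound addition, and again 110 s after 4uM final 54-4 (EC80).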
# Vif-APOBEC3G blk: Vif-A3G binding inhibition; Q9HC16; HeLa A3G-eYFP + Vif (tagged APOBEC3G with the HIV-1 protein that degrades it), YFP fluorescence, overnight; Potency, µM (doses to about 46.1 µM), inactives show at the highest dose activity, negative = active, most hits filed as inhibitors; 410,000 compounds, 0.076% hits; note: potency is the fitted concentration of half-maximal effect; % is set by controls: 0 for no effect and ±100 for the full control effect; nearly all actives have a fitted effect of over 60% in size
# Target sequence (Q9HC16 whole entry, looked up): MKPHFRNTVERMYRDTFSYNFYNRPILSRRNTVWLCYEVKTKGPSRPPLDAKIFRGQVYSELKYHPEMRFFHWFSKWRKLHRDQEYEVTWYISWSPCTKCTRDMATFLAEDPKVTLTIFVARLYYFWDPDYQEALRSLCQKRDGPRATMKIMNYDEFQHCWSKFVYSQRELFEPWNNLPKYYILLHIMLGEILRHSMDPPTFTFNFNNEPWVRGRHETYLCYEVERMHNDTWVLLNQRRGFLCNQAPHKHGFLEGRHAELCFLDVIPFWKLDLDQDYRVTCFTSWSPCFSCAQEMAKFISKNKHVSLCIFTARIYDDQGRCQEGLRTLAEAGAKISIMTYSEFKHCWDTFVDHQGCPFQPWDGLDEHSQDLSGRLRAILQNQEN
#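 Read-out is eYFP fluorescence (Ex 488/Em 500-530) from Vif-expressing HeLa A3G-eYFP cells; more signal means A3G escaped Vif-mediated degradation. Cells plated overnight, compound pinned in, incubated overnight at 37 deg C.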
# AT treatment: potential ataxia-telangiectasia treatment; Potency, µM (highest dose often 57.5 µM), without a hit: at the top dose activation, hits mostly activators; F2112 A-T fibroblasts, KAP-1 phosphorylation AlphaLISA; neocarzinostatin DNA damage 30 min before lysis; 320,000 compounds, 0.19% hits; note: potency is the fitted concentration of half-maximal effect; % of control where 0% means no effect; nearly all actives have a fitted effect of over 45% in size
#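 ATM-like activity read as KAP-1 phosphorylation via AlphaLISA donor/acceptor antibody pairs after lysis and 6 hr at 25C. Cells were ATM-null patient fibroblasts (F2112, hTERT), dosed 60 min, then exposed to the DSB inducer NCS for 30 min.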
# The depositor's hits bear a star; ? = inconclusive; nt = no result given. Unless noted, calls come from the whole dose curve; as a rule, active = well fitted curve in the direction sought with a large enough effect; inconclusive = small, poorly fitted or top-dose-only effect, or another doubt; inactive = no such curve, though single readings can be large; an effect the other way counts as inactive or inconclusive.
SMILES,TRPML1 inh,Vif-A3F inh,TRPML1 ag,Vif-APOBEC3G blk,AT treatment
COC(=O)CSc1nc(C)cc(C(F)(F)F)c1C#N,49.7,-4.6%,1.5,-0.9%,1.3%
Cc1ccc(CNc2nc3ccc(Cl)cc3n3nnnc23)cc1,-18.1,7.08µM*,-0.1,2.6%,nt
Cn1cc(/C=C2\SC(=S)N(NC(=O)c3cccc(Cl)c3)C2=O)c2ccccc21,nt,7.94µM*,nt,?,-7.0%
CN1CCN(c2cc(-c3ccc4ccccc4c3)nc3ccnn23)CC1,nt,nt,-0.7,2.0%,nt
CC(C)(C)n1ncc2c(=O)n(Cc3c(F)ccc(Cl)c3Cl)cnc21,6.3,nt,2.3,1.0%,nt
CN1CCN(S(=O)(=O)c2ccc(N(C)Cc3ccc(OC(F)F)cc3)c([N+](=O)[O-])c2)CC1,-8.6,2.5%,53.1*,2.8%,-2.5%
O=C(NCC1CCCO1)c1cccc2c1C(=O)c1ccc(N3CCC(Cc4ccccc4)CC3)cc1S2(=O)=O (configuration not stated),-10.2,25.1µM*,12.3,?,-12.8%
CCc1ccc(CNC(=O)c2cnc3sc4cc(OC)ccc4n3c2=O)cc1,-10.0,-3.0%,-0.9,3.5%,nt
CCOC(=O)C1=C(O)C(=O)N(Cc2ccccc2)C1,nt,3.7%,nt,0.2%,1.12µM*
COc1ccc(C=C(c2nc3ccccc3s2)c2nc3ccccc3s2)cc1O,-12.6,10.8%,-0.2,-19.2%,28.2µM*
O=[N+]([O-])c1ccccc1/C=C/C=N/n1c(-c2ccccc2F)n[nH]c1=S,10.8,-15.3%,0.2,-6.5%,25.1µM*
Cc1cc[n+](CCC2CCCCC2)c2ccccc12,nt,nt,-0.6,3.9%,nt
O=S(=O)(Nc1ccc(F)c(Cl)c1)c1ccc(Br)s1,-3.9,-25.1%,-0.7,-0.2%,nt
CC1CC(=O)C2=C(C1)OC(N)=C(C#N)C2c1coc2ccccc2c1=O (configuration not stated),4.4,11.2µM*,0.7,-15.1%,-3.3%
